According to PubChem BioAssay (NCATS):
A number with no mark means an inactive call. Inconclusive results are not listed. The source made the active and inactive calls. Unless noted, calls come from the whole dose curve; as a rule, active = well fitted curve in either direction with a large enough effect (not every such curve was filed as active); inconclusive = small, poorly fitted or top-dose-only effect, or another doubt; inactive = flat fitted curve, though single readings scatter.

Legend:
[1] = target: Lysosomal acid glucosylceramidase (Homo sapiens) (UniProt P04062); assay: Glucocerebrosidase-p2 (AID 348; in the data active = potency below about 10 µM; note: potency is the fitted concentration of half-maximal effect); conditions: purified GBA, blue fluorogenic substrate, 40 min
Lysosomal acid glucosylceramidase (Homo sapiens), sequence (P04062 whole entry, looked up): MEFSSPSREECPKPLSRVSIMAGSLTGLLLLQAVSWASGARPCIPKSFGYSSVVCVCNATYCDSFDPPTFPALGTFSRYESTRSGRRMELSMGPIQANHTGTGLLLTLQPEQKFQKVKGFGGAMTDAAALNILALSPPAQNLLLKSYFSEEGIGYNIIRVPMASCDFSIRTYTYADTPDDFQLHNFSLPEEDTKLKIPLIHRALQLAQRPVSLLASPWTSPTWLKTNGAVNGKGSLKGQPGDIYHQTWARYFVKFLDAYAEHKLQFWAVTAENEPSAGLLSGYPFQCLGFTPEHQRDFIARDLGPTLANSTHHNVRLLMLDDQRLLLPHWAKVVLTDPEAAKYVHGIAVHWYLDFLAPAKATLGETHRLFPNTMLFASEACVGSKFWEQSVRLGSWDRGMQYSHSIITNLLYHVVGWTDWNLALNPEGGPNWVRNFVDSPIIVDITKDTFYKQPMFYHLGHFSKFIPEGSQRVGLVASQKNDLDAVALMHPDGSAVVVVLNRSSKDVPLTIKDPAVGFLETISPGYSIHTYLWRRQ
How it was run: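 Compounds titrated from 0.6 nM upwards against 0.2 nM enzyme in pH 5.9 citric acid/KH2PO4, taurocholate, tween-20; blue fluorogenic substrate 80 uM, 40 min room temperature, stopped and read Ex 365/Em 440 for AC50.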

[2] = AP1 Signaling Pathway (AID 357); conditions: ME-180 AP-1-bla reporter, EGF-induced, beta-lactamase ratio, 5 h; at 7.69 µM (top of the series) unless noted; note: % is set by controls: 0 for no effect and ±100 for the full control effect
How it was run: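 Titration-series screen for positive or negative modulators of EC50 EGF-induced signaling in ME-180 cells carrying an AP-1-driven beta-lactamase reporter. After 5 hours at 37 degrees Celsius, CCF4 460nm/530nm emission ratio gave %Activity; AC50 values derived.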

[3] = NFAT Signaling Pathway (AID 444); conditions: Jurkat NFAT-bla M1, carbachol, beta-lactamase ratio, 5 h; at 7.69 µM (top of the series) unless noted;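 note: carbachol stimulus at about its EC50 of 1 µM final; % is set by controls: 0 for no effect and ±100 for the full control effect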
How it was run: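 Jurkat cells with NFAT-driven β-lactamase reporter and co-expressed M1 receptor, stimulated with carbachol (final 1 uM, ~EC50), compound titration, 5 h at 37 °C. CCF4 loaded 1 h at RT; 460/530 nm ratio gave %activity and AC50.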

[4] = Stat Signaling Pathway (AID 446); conditions: ME-180 SIE beta-lactamase reporter, IL-6 stimulated, 5 h; at 7.69 µM (top of the series) unless noted;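 note: ME-180 cervical cancer cells given 40 pM IL-6 alongside compound; SIE-controlled beta-lactamase reporter measured as 460/530 nm FRET emission ratio; % is set by controls: 0 for no effect and ±100 for the full control effect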
How it was run: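 ME-180 SIE-bla cells; overnight plating; cpd + IL-6 40 pM, 5 h, 37 C; LiveBLAzer 2.5 h RT; 460/530 nm emission ratio. Normalized to 300 pM IL-6 and 125 nM JAK inhibitor controls.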

[5] = target: Glucocorticoid receptor (Homo sapiens) (UniProt P04150); assay: GR-GFP Redistribution (AID 450;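 active = compounds whose dose series gives a full or clear partial fitted curve of increased nuclear translocation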; note: potency is the fitted concentration of half-maximal effect); conditions: U2OS GR-GFP nuclear translocation, laser cytometry, 2 h
Glucocorticoid receptor (Homo sapiens), sequence (P04150 whole entry, looked up, the tested form may be a part): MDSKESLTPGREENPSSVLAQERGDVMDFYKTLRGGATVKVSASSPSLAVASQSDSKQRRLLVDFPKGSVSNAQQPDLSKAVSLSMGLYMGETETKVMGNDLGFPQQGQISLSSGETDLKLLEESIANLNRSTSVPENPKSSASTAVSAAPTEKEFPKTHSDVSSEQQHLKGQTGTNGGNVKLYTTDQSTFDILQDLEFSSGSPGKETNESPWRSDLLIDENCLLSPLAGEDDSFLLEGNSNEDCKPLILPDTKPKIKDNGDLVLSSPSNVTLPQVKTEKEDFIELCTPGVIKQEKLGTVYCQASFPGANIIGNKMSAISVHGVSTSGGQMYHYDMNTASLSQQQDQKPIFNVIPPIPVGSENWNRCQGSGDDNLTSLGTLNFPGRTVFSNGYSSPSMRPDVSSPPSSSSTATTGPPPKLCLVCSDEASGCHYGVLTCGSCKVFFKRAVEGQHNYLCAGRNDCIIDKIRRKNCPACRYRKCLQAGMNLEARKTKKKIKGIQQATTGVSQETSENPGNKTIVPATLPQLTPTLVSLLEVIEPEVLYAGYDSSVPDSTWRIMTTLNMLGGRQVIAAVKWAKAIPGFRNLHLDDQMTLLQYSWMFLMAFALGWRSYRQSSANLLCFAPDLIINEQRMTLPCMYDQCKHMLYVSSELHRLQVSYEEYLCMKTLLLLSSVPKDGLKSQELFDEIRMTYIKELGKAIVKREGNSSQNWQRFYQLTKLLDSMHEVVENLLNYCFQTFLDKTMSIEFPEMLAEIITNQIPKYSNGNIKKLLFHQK

[6] = target: Glucocorticoid receptor (Homo sapiens) (UniProt P04150); assay: GR-EFC Redistribution (AID 451; calls by dose curve; note: potency is the fitted concentration of half-maximal effect); conditions: CHO-K1 GR-EFC translocation, beta-gal luminescence, 2 h
How it was run: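 CHO-K1 cells expressing nuclear EA and GR-ED fragments of b-gal; compounds titrated up to 46 uM final, 2 h at 37 C. GR nuclear translocation read as complemented b-gal luminescence after 1 h RT detection.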

[7] = target: Mitogen-activated protein kinase 10 (Mus musculus) (UniProt Q61831); assay: JNK3 AlphaScreen Assay (AID 530); conditions: JNK3 lysate, c-Jun phosphorylation; series mostly up to 11.4 µM;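 note: kinase came from lysate of stimulated human HepG2 cells; signal reports phosphorylation of biotinylated GST-cJun 1-79 at Ser73 with 10 µM ATP; % is set by controls: 0 for no effect and ±100 for the full control effect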
How it was run: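 qHTS format: compounds tested as titrations against IL-1beta/TNF-alpha-activated HepG2 lysate JNK3 with biotin-GST-cJun substrate and 10 uM ATP at room temperature. Loss of anti-phospho-cJun AlphaScreen signal indicates inhibition.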

[8] = target: 3',5'-cyclic-AMP phosphodiesterase 4B (Homo sapiens) (UniProt Q07343); assay: qHTS Assay for Inhibitors of PDE-IV (AID 607; active = well fitted activation curve with a large enough effect in the main read-out, with a control signal flat, not every such curve was filed as active; note: % of control where 0% means no effect); conditions: HEK293 ACTOne CNG channel cells, membrane potential fluorescence; series mostly up to 22.9 µM
3',5'-cyclic-AMP phosphodiesterase 4B (Homo sapiens), sequence (Q07343 whole entry, looked up): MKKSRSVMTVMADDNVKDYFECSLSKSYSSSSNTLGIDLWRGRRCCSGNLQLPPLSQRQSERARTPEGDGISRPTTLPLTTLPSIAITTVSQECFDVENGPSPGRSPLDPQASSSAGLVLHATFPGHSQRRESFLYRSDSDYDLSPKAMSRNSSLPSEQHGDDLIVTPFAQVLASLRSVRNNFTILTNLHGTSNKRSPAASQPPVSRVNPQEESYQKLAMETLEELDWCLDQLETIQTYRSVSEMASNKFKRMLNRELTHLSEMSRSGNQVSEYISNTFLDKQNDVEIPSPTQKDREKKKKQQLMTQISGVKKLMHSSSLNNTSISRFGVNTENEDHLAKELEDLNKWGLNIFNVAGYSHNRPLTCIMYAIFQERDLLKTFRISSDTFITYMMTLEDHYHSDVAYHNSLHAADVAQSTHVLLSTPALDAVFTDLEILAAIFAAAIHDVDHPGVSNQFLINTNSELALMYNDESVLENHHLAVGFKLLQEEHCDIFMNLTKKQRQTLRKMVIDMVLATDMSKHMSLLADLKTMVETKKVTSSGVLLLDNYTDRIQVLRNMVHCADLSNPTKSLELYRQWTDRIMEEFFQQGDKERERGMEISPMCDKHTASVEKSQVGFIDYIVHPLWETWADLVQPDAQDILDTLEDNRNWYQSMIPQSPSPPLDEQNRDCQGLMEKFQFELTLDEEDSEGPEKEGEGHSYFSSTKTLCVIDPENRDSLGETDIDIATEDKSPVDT
How it was run: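 ACTOne HEK293 cells carry a modified cAMP-gated CNG channel and express endogenous PDE4; plated 1000 cells/well, compounds up to 22.9 uM final. Membrane-potential dye fluorescence (ex 535/em 590) was read; parental cells received 10 uM forskolin + 100 uM RO 20-1724.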

[9] = target: ATP-dependent 6-phosphofructokinase (Trypanosoma brucei brucei) (UniProt O15648); assay: qHTS Assay to Find Inhibitors of T. brucei phosphofructokinase: hit validation (AID 492961; active = well fitted curve in the direction sought with a large enough effect; an effect the other way counts as inactive or inconclusive; note: % is set by controls: 0 for no effect and ±100 for the full control effect); conditions: T. brucei PFK, ADP-Glo luminescence; series mostly up to 51.4 µM
ATP-dependent 6-phosphofructokinase (Trypanosoma brucei brucei), sequence (O15648 whole entry, looked up): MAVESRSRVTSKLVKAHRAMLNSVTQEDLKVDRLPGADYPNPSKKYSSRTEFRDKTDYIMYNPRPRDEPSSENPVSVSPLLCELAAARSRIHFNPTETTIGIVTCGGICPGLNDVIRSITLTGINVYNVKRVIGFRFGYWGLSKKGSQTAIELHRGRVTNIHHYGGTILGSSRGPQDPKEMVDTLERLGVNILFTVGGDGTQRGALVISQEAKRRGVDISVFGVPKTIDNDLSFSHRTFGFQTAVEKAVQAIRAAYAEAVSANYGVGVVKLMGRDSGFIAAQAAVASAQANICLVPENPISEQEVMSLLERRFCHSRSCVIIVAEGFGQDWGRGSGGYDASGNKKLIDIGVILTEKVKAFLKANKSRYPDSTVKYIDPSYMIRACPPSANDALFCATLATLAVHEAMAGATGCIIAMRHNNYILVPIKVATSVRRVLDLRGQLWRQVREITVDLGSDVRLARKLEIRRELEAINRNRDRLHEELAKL
How it was run: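 Luminescence from ADP-Glo reports ADP generated as T. brucei PFK (1.25 nM) phosphorylates 0.5 mM fructose-6-phosphate using 0.1 mM ATP. Reactions ran 45 min at room temperature, pH 8.0.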

[10] = qHTS profiling for inhibitors of Plasmodium falciparum proliferation (AID 504749; active = well fitted curve in the direction sought with a large enough effect; an effect the other way counts as inactive or inconclusive;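 note: 0% = DMSO vehicle and full inhibition = artemisinin control; nearly all actives have a fitted effect of over 60% in size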); conditions: P. falciparum in erythrocytes, SYBR Green DNA, 72 h, at 28.7 µM (top of the series)
How it was run: (§1)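 Readout was DNA-dye fluorescence from lysed cultures, ex 485/em 535 nm. Parasitized red cells had grown 72 h with compound; data scaled between 0.29 uM artemisinin and DMSO wells and corrected using vehicle-only plates.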

AS120 = assay: as above; conditions: P. falciparum in erythrocytes, SYBR Green DNA, 72 h; series mostly up to 28.7 µM
How it was run: as §1

ATS189 = assay: as above; conditions: P. falciparum in erythrocytes, SYBR Green DNA, 72 h; series mostly up to 28.7 µM
How it was run: as §1

W2 = assay: as above; conditions: P. falciparum in erythrocytes, SYBR Green DNA, 72 h; series mostly up to 28.7 µM
How it was run: as §1

[11] = target: Cytochrome P450 1A2 (Homo sapiens) (UniProt P05177); assay: p450-cyp1a2 (AID 410; calls by dose curve; note: potency is the fitted concentration of half-maximal effect;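 for activity change, negative = inhibition: -100% = full effect of reference inhibitor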); conditions: recombinant CYP1A2, luciferin-ME demethylation, luminescence; series mostly up to 11.4 µM
Cytochrome P450 1A2 (Homo sapiens), sequence (P05177 whole entry, looked up): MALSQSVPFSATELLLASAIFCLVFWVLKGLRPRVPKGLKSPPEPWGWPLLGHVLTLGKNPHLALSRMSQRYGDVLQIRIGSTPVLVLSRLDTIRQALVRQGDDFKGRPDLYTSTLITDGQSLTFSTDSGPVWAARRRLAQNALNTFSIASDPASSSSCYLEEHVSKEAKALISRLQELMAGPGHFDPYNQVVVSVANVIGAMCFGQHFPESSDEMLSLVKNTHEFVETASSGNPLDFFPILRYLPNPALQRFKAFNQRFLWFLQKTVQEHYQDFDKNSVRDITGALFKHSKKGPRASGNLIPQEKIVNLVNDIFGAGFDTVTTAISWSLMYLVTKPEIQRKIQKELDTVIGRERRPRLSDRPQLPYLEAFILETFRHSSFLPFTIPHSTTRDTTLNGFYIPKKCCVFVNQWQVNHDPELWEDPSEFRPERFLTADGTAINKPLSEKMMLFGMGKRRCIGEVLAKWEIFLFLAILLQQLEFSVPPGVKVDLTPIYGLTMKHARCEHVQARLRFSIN
How it was run: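 Inhibition was calculated relative to 57 uM furafylline (full inhibition). The reaction used human CYP1A2 at 20nM with Luciferin-ME at its Km, 100uM, driven by an NADPH-regenerating system for 60 min at room temperature.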

[12] = target: Cytochrome P450 2C9 (Homo sapiens) (UniProt P11712); assay: qHTS Assay for Inhibitors and Substrates of Cytochrome P450 2C9 (AID 883; active = well fitted curve in the direction sought with a large enough effect; an effect the other way counts as inactive or inconclusive; note: nearly all actives have a fitted effect of over 60% in size; note: potency is the fitted concentration of half-maximal effect); conditions: recombinant CYP2C9, luciferin-H luminescence, 60 min; series mostly up to 11.4 µM
Cytochrome P450 2C9 (Homo sapiens), sequence (P11712 whole entry, looked up): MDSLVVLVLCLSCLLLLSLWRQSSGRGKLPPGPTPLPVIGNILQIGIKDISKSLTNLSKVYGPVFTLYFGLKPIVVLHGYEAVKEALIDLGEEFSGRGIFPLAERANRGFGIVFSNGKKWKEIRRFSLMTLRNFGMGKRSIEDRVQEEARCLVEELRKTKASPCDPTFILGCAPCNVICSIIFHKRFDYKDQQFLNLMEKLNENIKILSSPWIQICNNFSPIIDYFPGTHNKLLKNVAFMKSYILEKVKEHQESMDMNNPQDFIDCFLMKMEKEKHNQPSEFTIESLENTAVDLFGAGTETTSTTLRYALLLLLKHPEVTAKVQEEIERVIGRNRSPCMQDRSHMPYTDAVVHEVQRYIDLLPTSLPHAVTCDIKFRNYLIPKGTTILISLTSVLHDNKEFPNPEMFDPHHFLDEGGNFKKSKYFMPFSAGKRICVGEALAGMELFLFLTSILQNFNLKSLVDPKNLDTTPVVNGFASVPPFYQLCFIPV
How it was run: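 10nM CYP2C9 + 100uM Luciferin-H (=KM), 25mM KPO4; cpd 10 min 37C; NADPH regen, 60 min 37C; stop/detect with P450 Glo-Buffer 20 min; luminescence. Norm. to 57uM sulphaphenazole as full inhibition.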

[13] = target: Cytochrome P450 3A4 (Homo sapiens) (UniProt P08684); assay: qHTS Assay for Activators of Cytochrome P450 3A4 (AID 885; active = well fitted curve in the direction sought with a large enough effect; an effect the other way counts as inactive or inconclusive; note: nearly all actives have a fitted effect of over 65% in size); conditions: recombinant CYP3A4, Luciferin-PPXE luminescence, 60 min; series mostly up to 11.4 µM
Cytochrome P450 3A4 (Homo sapiens), sequence (P08684 whole entry, looked up): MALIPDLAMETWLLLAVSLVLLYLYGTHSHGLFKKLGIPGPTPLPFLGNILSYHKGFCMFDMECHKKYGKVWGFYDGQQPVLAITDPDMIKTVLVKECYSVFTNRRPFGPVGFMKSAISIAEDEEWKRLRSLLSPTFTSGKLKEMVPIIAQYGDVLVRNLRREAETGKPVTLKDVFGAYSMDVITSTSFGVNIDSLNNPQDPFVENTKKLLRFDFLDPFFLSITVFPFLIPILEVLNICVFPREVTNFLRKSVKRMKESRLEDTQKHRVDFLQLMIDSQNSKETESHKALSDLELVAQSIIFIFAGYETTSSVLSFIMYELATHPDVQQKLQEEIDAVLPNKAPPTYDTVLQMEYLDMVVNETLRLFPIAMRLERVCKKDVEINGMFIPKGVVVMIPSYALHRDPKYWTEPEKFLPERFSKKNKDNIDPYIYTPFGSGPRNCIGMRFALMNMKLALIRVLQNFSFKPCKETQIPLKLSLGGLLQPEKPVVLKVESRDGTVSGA
How it was run: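 20nM CYP3A4 + 25uM Luciferin-PPXE (=KM), 200mM KPO4; cpd 10 min RT; NADPH regen, 60 min RT; stop w/ detection buffer, 20 min; luminescence. Normalized to 57 uM ketoconazole.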

[14] = target: Cytochrome P450 2C19 (Homo sapiens) (UniProt P33261); assay: qHTS Assay for Inhibitors and Substrates of Cytochrome P450 2C19 (AID 899; active = well fitted curve in the direction sought with a large enough effect; an effect the other way counts as inactive or inconclusive; note: nearly all actives have a fitted effect of over 60% in size; note: potency is the fitted concentration of half-maximal effect); conditions: recombinant CYP2C19, luciferin-H EGE luminescence; series mostly up to 11.4 µM
Cytochrome P450 2C19 (Homo sapiens), sequence (P33261 whole entry, looked up): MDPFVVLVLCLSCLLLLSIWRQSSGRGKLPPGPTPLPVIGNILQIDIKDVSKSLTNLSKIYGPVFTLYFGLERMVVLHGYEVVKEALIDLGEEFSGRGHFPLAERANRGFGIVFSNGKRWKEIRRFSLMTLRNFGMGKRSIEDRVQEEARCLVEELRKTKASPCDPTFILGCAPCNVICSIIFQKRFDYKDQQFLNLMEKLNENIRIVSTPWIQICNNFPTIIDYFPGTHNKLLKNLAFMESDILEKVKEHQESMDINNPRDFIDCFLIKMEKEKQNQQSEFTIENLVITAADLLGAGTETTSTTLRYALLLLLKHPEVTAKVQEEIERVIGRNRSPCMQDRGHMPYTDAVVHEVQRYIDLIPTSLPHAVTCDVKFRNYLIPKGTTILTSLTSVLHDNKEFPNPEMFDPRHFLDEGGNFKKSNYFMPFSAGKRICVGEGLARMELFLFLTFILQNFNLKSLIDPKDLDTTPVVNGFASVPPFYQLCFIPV
How it was run: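 Luminescent read-out of luciferin formed from Luciferin-H EGE (10uM, equal to KM). Enzyme 5nM in 50mM KPO4; compound added, 10 min at 37C, then NADPH regenerating system for 60 min at 37C. Full inhibition defined by 57uM ketoconazole.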

[15] = qHTS Assay for Identification of Small Molecule Agonists for Hypoxia Response Element Signaling Pathway (AID 914; active = well fitted activation curve with a large enough effect in the signal ratio, with a control signal flat, not every such curve was filed as active; the % refers to the signal ratio; note: % of control where 0% means no effect); conditions: ME-180 (cervical carcinoma) HRE-bla reporter, beta-lactamase ratio, CoCl2, 17 h; activation: stronger effect = higher value
How it was run: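 Compounds in a titration series were added to ME-180 reporter cells alongside an EC50 level of CoCl2. After 17 hours, beta-lactamase activity was read as the 460nm/530nm emission ratio of CCF4, giving AC50 values.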

[16] = target: Cytochrome P450 3A4 (Homo sapiens) (UniProt P08684); assay: qHTS Assay for Inhibitors and Substrates of Cytochrome P450 3A4 (AID 884; active = well fitted curve in the direction sought with a large enough effect; an effect the other way counts as inactive or inconclusive; note: % is set by controls: 0 for no effect and ±100 for the full control effect; nearly all actives have a fitted effect of over 50% in size); conditions: recombinant CYP3A4, Luciferin-PPXE luminescence; series mostly up to 57.1 µM
How it was run: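 20 nM human CYP3A4 with 25 uM Luciferin-PPXE (at KM) in 200 mM KPO4, preincubated 10 min with compound; NADPH regeneration started a 60 min RT reaction. Luciferin detected by luminescence, normalized to 57 uM ketoconazole as full inhibition.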

[17] = target: Cytochrome P450 2D6 (Homo sapiens) (UniProt P10635); assay: qHTS Assay for Inhibitors and Substrates of Cytochrome P450 2D6 (AID 891; active = well fitted curve in the direction sought with a large enough effect; an effect the other way counts as inactive or inconclusive;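 note: luciferin methyl ether substrate demethylated by CYP2D6 with NADPH regeneration; % is set by controls: 0 for no effect and ±100 for the full control effect; nearly all actives have a fitted effect of over 60% in size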); conditions: recombinant CYP2D6, luciferin-ME EGE luminescence; series mostly up to 11.4 µM
How it was run: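 Human CYP2D6 (5 nM) with 30 uM Luciferin-ME EGE (at Km) in 100 mM KPO4, compound preincubated 10 min, then NADPH regeneration system for 60 min at room temperature. Luciferin read by luminescence; normalized to 1.43 uM quinidine.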

Molecule `O=C(O)[C@@H](O)[C@@H](O)[C@H](O)C(=O)CO` has a Potency [1] greater than 11.4 µM, an activity change, negative = inhibition [2] of -1.75% and an activity change, negative = inhibition [3] of -10.1%. For the same molecule, the activity, negative = inhibition [4] was 9.54%, the Potency [5] was greater than 46 µM and the Potency [6] was greater than 9.22 µM. The Potency [7] was “inactive”, the Potency [8] was “inactive” and the outcome [9] was “inactive”. The activity, negative = inhibition ([10]; parasite line A) was 6.93%, the activity, negative = inhibition ([10]; parasite line B) was 7.4% and the Potency (AS120) was “inactive”. The Potency (ATS189) was “inactive” and the Potency (W2) was “inactive”.

For `Nc1ccc(-c2ccc(Nc3cc(S(=O)(=O)O)c(N)c4c3C(=O)c3ccccc3C4=O)cc2)c(S(=O)(=O)O)c1`, the Potency [1] was greater than 11.4 µM, the activity change, negative = inhibition [2] was 3.81% and the activity change, negative = inhibition [3] was -2.33%. The activity, negative = inhibition [4] was -2.95%, the Potency [5] was greater than 46 µM and the Potency [6] was greater than 9.22 µM. The Potency [7] was “inactive” and the Potency [8] was “inactive”.

Work on `COc1cc(CN2CCCCC2)cc2cc(C(=O)O)c(=O)oc12` yielded a Potency [1] greater than 11.4 µM, an activity change, negative = inhibition [2] of 17.3% and an activity change, negative = inhibition [3] of 15.7%. It also gave an activity, negative = inhibition [4] of -2.43%, a Potency [5] greater than 46 µM and a Potency [6] greater than 9.22 µM. For the same molecule, the Potency [7] was “inactive” and the Potency [8] was “inactive”.

`Cc1ccc(CN2CCN(Cc3ccc(C)o3)[C@@H](C)C2)o1` gave a Potency [1] greater than 11.4 µM, an activity change, negative = inhibition [2] of -2.23% and an activity change, negative = inhibition [3] of -7.45%. The activity, negative = inhibition [4] was 1.61%, the Potency [5] was greater than 46 µM and the Potency [6] was greater than 9.22 µM. The Potency [7] was “inactive”.

For `COc1ccc2ccccc2c1/C=C\C(=O)c1ccccc1`, the Potency [1] was greater than 11.4 µM, the activity change, negative = inhibition [2] was -15.4% and the Potency [11] was 3.16 µM (active). The Potency [5] was greater than 46 µM, the Potency [7] was “inactive” and the Potency [8] was “inactive”. For the same molecule, the Potency [12] was 1.26 µM (active), the Potency [13] was “inactive” and the Potency [14] was 0.316 µM (active). It also gave an activation [15] of 22.5%.

`CC1(C)S[C@@H]2[C@H](NC(=O)C3(N)CCCCC3)C(=O)N2[C@@H]1C(=O)O` gave a Potency [1] greater than 11.4 µM, an activity change, negative = inhibition [2] of -5.88% and an activity change, negative = inhibition [3] of 9.48%. For the same molecule, the activity, negative = inhibition [4] was 0.508%, the Potency [5] was greater than 46 µM and the Potency [6] was greater than 9.22 µM. For the same molecule, the Potency [7] was “inactive”.

For `Clc1ccc(Cl)c(Nc2ccnc(SCc3ccccc3)n2)c1`, the Potency [1] was greater than 11.4 µM, the activity change, negative = inhibition [2] was 1.81% and the Potency [11] was 0.501 µM (active). The Potency [5] was greater than 46 µM, the Potency [6] was greater than 9.22 µM and the Potency [7] was “inactive”. For the same molecule, the Potency [8] was “inactive”, the Potency [13] was “inactive” and the Potency [14] was 5.01 µM (active). For the same molecule, the activation [15] was -13.8%.

For `c1ccc(CNCCN2CCNCC2)nc1`, the Potency [1] was greater than 11.4 µM, the activity change, negative = inhibition [2] was 4.86% and the Potency [11] was “inactive”. For the same molecule, the Potency [5] was greater than 46 µM, the Potency [6] was greater than 9.22 µM and the Potency [7] was “inactive”. The Potency [8] was “inactive”, the Potency [12] was “inactive” and the activity change, negative = inhibition [16] was -5.12% [at 11.4 µM]. For the same molecule, the Potency [17] was “inactive” and the Potency [14] was “inactive”.
